Data on 7 compounds can be found in PubChem BioAssay (Tox21).

Unmarked numbers belong to inactive results. Records with an inconclusive call do not appear. The source made the active and inactive calls. Unless noted, calls come from the whole dose curve; as a rule, active = well fitted curve in the direction sought with a large enough effect in the repeat runs; inconclusive = weak or mixed curves; inactive = no such curve, though single readings can be large; an effect the other way counts as inactive or inconclusive.

Test [1] deals with Nuclear receptor subfamily 1 group I member 3 (Homo sapiens) (UniProt Q14994). The test can be described thus: qHTS assay to identify small molecule agonists of the constitutive androstane receptor (CAR) signaling pathway (AID 1224839).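 Note: HepG2 cells stably carrying human CAR and a CYP2B6 luciferase reporter; series mostly up to about 92 µM; nearly all actives have a fitted effect of over 15% in size.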 The procedure, abridged: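 Readout: firefly luciferase luminescence via ONE-Glo. System: HepG2 double-stable for hCAR and CYP2B6-2.2kb. Conditions: 15-point compound titration, PK11195 at 0.75 uM final, 24 h incubation.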
(qHTS replaces the single test concentration by a dilution series.)

A short description of test [2]: qHTS assay to identify small molecule antagonists of the estrogen related receptor signaling pathway with the pleiotropic PPARgamma coactivator (PGC) from Tox21 10K library - cell viability counter screen (AID 1224840; active = well fitted cell-killing curve with a large enough effect in the repeat runs, not every such curve was filed as active; note: nearly all actives have a fitted effect of over 40% in size). The gist of the method:
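Seeded PGC/ERR cells (2,000/well, 6 h, 37 C/5% CO2) get compound by pin tool; 17.5 h incubation at 37 C; CellTiter-Fluor added, 30 min, fluorescence measured.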

Test [3] is described as follows: qHTS assay to identify small molecule antagonists of the estrogen related receptor signaling pathway with the pleiotropic PPARgamma coactivator (PGC) from Tox21 10K library (AID 1224841; call rule not given here; note: series mostly up to about 92 µM; actives are mostly falling curves and most rising ones were filed inactive; nearly all actives have a fitted effect of over 50% in size). The gist of the method: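 Test chemicals dissolved in DMSO were applied to pre-incubated (6 h) PGC/ERR cells at 2,000 cells/well for an 18 h, 37 C treatment; reporter luminescence was then read using One-Glo.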

Test [4] can be described thus: qHTS assay to identify small molecule agonists of the estrogen related receptor signaling pathway with the pleiotropic PPARgamma coactivator (PGC) from Tox21 10K library (AID 1224842). Note: nearly all actives have a fitted effect of over 15% in size. The procedure, abridged:
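PGC/ERR reporter cells (NTP line) were seeded 2,000 per well, rested 6 h at 37 C/5% CO2, then pin-dosed with compounds in DMSO for 18 h at 37 C; luciferase read by One-Glo luminescence after 30 min at room temperature.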

In test [5] the target is Thyrotropin receptor (Homo sapiens) (UniProt P16473). The test can be described thus: qHTS assay to identify small molecule agonists of the thyroid stimulating hormone receptor (TSHR) signaling pathway (AID 1224843; calls by dose curve; note: nearly all actives have a fitted effect of over 45% in size). The gist of the method:
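Using 15 concentrations per compound in triplicate, cAMP production was monitored in TSHR-HEK293 cells after 30 min compound incubation at RT; HTRF reagents followed, with fluorescence intensity recorded after 1 h.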

A short description of test [6]: qHTS assay to identify small molecule agonists of the hypoxia (HIF-1) signaling pathway - cell viability counter screen (AID 1224844; calls by dose curve; note: nearly all actives have a fitted effect of over 50% in size). The procedure, abridged:
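HRE-bla ME-180; 0.5% dFBS; cpd 17 h, 37C, 5% CO2; CellTiter-Glo lum., 30 min RT, post-FRET read, same wells.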

Test [7] is described as follows: qHTS assay to identify small molecule agonists of H2AX (AID 1224845; active = well fitted activation curve with a large enough effect in the signal ratio in the repeat runs, not every such curve was filed as active; the % refers to the signal ratio). The procedure, abridged: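 Wild-type CHO-K1 cells plated overnight, then exposed 3 hr at 37C to compounds at 15 concentrations (0.76% DMSO). Lysed, then HTRF anti-pH2AX(S139)-cryptate/anti-H2AX-d2 detection after 24 hr at room temperature; emissions 665 and 620 nm.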
A short description of test [8]: qHTS assay to identify small molecule agonists of H2AX - cell viability counter screen (AID 1224847; calls by dose curve; note: top concentration of the series differs between compounds; nearly all actives have a fitted effect of over 30% in size). The procedure, abridged:
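For this counter screen, overnight-attached CHO-K1 cells received test compounds (15 concentrations, 0.76% DMSO final); 3 hr later at 37C, CellTiter-Glo reagent was added and luminescence recorded after 30 min at room temperature.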

Test [9] in a line: qHTS assay to identify small molecule antagonists of the estrogen related receptor (ERR) signaling pathway from Tox21 library (AID 1224848). Note: nearly all actives have a fitted effect of over 50% in size. Note: potency is the fitted concentration of half-maximal effect. The gist of the method: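 Tox21 10K compounds in DMSO tested for ERR pathway antagonism in NTP's ERR cell line; 18 h, 37 C exposure; ONE-Glo luminescence.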
Test [10] can be described thus: qHTS assay to identify small molecule agonists of the estrogen related receptor (ERR) signaling pathway from Tox21 library (AID 1224849; calls by dose curve; note: nearly all actives have a fitted effect of over 15% in size). The gist of the method:
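Tox21 compounds tested for ERR agonism in an NTP reporter cell line: 18 h treatment at 37 C, then ONE-Glo luminescence.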

Test [11] in a line: qHTS RealTime-Glo MT Cell Viability Assay in HepG2 cells - 24 hour (AID 1224867). Note: nearly all actives have a fitted effect of over 50% in size. The gist of the method: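 HepG2 suspension premixed with RealTime-Glo reagents is plated at 600 cells per well and left 5 h at 37 C/5% CO2. Compounds in DMSO then go in, and bioluminescence reflecting viable cell number is recorded over 40 h.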
Test [12] can be described thus: qHTS RealTime-Glo MT Cell Viability Assay in HEK293 cells - 32 hour (AID 1224868). The procedure, abridged: (§1)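 Reads taken at 0, 8, 16, 24, 32 and 40 h from the same wells. HEK293 cells (600/well) carried RealTime-Glo reagents from seeding, with compound added after a 5 h settle at 37 C.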
Test [13] is described as follows: qHTS RealTime-Glo MT Cell Viability Assay in HepG2 cells - 40 hour (AID 1224870). Note: nearly all actives have a fitted effect of over 50% in size. The procedure, abridged: (§2)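 HepG2 cells mixed with RealTime-Glo MT reagents (NanoLuc plus cell-permeant prosubstrate) were seeded at 600 cells/well, incubated 5 h at 37 C/5% CO2, then pinned with compounds in DMSO; nonlytic luminescence tracked viability during 40 h treatment.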
A short description of test [14]: A CellTox Green Cytotoxicity Assay to monitor cytotoxicity in HEK293 cells - 40 hour (AID 1224871). Note: nearly all actives have a fitted effect of over 45% in size. The gist of the method:
(§3)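 Tox21 screen in HEK293: membrane-impermeant cyanine dye fluoresces on binding dead-cell DNA; compound pinned 5 h post-seeding, plates held at 37 C, signal read repeatedly through 40 h.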

A short description of test [15]: qHTS RealTime-Glo MT Cell Viability Assay in HEK293 cells - 16 hour (AID 1224872). The gist of the method:
as §1

The nature of test [16]: qHTS RealTime-Glo MT Cell Viability Assay in HepG2 cells - 8 hour (AID 1224873). Note: nearly all actives have a fitted effect of over 55% in size. The procedure, abridged:
as §2

A short description of test [17]: qHTS RealTime-Glo MT Cell Viability Assay in HEK293 cells - 40 hour (AID 1224874). Note: nearly all actives have a fitted effect of over 50% in size. The following applies: RealTime-Glo luminescence; max response: active compounds read low. The gist of the method: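 HEK293 + NanoLuc + prosubstrate, 600 cells/well; 5 h, 37 C/5% CO2; compound 23 nL in DMSO by pintool; 37 C; luminescence read at 0, 8, 16, 24, 32 and 40 h time points.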

Test [18] in a line: A CellTox Green Cytotoxicity Assay to monitor cytotoxicity in HEK293 cells - 24 hour (AID 1224875). Note: series mostly up to about 77 µM; nearly all actives have a fitted effect of over 45% in size. The gist of the method:
as §3

Test [19] is described as follows: A CellTox Green Cytotoxicity Assay to monitor cytotoxicity in HEK293 cells - 0 hour (AID 1224869). Note: nearly all actives have a fitted effect of over 50% in size. The procedure, abridged:
as §3

The nature of test [20]: qHTS assay to identify small molecule agonists of the hypoxia (HIF-1) signaling pathway (AID 1224846; active = well fitted activation curve with a large enough effect in the signal ratio in the repeat runs, not every such curve was filed as active; the % refers to the signal ratio). The procedure, abridged:
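Reporter induction in HRE-bla ME-180 cells is taken as agonism: cells sit 5 hrs after plating, receive compounds or DMSO only, incubate 17 hrs at 37C under 5% CO2, and are loaded with CCF4-AM for beta-lactamase FRET measurement.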
% is set by controls: 0 for no effect and ±100 for the full control effect.

Sequence of Thyrotropin receptor (Homo sapiens) (P16473 whole entry, looked up): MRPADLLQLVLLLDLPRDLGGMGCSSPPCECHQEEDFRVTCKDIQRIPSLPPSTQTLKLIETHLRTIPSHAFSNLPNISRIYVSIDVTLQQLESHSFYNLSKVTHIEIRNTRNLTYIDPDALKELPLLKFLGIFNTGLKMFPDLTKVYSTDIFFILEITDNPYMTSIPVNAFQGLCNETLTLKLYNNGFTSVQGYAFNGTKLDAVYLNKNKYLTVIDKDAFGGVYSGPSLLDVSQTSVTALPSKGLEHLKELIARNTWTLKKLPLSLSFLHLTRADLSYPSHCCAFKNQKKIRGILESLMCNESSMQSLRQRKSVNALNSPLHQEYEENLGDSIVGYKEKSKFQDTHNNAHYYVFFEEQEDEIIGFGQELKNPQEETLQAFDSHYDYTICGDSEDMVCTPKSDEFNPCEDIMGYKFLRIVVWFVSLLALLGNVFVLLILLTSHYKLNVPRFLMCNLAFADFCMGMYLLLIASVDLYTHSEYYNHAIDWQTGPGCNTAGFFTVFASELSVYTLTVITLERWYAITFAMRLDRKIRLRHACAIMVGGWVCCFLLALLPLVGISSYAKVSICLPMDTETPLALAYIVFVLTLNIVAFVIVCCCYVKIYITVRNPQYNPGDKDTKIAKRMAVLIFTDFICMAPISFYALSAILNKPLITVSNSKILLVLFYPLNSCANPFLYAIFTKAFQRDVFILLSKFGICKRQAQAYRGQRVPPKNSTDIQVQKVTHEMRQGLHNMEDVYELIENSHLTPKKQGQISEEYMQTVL
Sequence of Nuclear receptor subfamily 1 group I member 3 (Homo sapiens) (Q14994 whole entry, looked up): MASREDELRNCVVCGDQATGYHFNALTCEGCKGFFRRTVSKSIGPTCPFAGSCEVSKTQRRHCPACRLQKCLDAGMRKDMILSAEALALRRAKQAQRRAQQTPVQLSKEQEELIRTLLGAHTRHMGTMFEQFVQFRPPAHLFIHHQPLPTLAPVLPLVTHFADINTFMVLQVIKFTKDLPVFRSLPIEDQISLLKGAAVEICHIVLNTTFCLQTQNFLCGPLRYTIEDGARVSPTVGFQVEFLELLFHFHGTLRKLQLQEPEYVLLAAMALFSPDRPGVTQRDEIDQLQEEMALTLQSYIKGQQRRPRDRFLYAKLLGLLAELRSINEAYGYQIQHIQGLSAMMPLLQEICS

For the compound `CC(=O)c1ccc2c(c1)CCCC2`, the Potency entry in test [1], in test [3], in test [8], in test [9], in test [12] and in test [14] was “inactive” throughout. The Potency entry in test [15] and in test [18] was “inactive” throughout. Also, the compound was classed as inactive in [2], in test [4], in test [5], in test [6], in test [7] and in test [10]. Also, the compound was classed as inactive in test [11], in [13] and in test [16]. Further, the max response in test [17] was -1.61%.
As to `Cc1ccc2c(c1)c1c3n2CCNC3CCC1` (stereo unspecified), the Potency entry in [1], in [8], in test [12], in test [19], in test [14] and in test [15] was “inactive” in each case. For the same compound, in test [18], the Potency result is “inactive”. The call in test [2], in test [5], in test [6], in test [7], in [11] and in test [16] was inactive. Moreover, the max response in test [17] was 0.813%.
For `C=C(C)C(=O)OC`, the Potency result in test [1], in test [3], in test [8], in [9], in [12] and in test [14] was “inactive” in each case. Further, the Potency entry in [15] and in test [18] was “inactive” throughout. In addition, the compound was called inactive in [2], in test [4], in test [5], in test [6], in [7] and in test [20]. Moreover, the result in [10], in test [11], in test [13] and in test [16] was inactive. In addition, the max response in test [17] is -13.6%.
As to `Cc1cccc(C(=O)O)c1[N+](=O)[O-]`, the Potency entry in [1], in test [8], in [12], in test [19], in test [14] and in test [15] was “inactive” each time. In addition, the outcome in [2], in test [5], in [6], in test [7], in test [20] and in [11] was inactive. In addition, the call in test [16] was inactive. For the same compound, the max response in test [17] is 0.185%.
With `O=C1c2ccccc2-c2ccccc21`, the Potency entry in test [1], in test [3], in test [8], in test [9], in test [12] and in test [19] was “inactive” each time. The Potency entry in [14] and in test [15] was “inactive” each time. Besides, the compound was called inactive in test [2], in [4], in [5], in [6], in test [7] and in test [20]. The result in [10], in [11], in [13] and in test [16] was inactive. The max response in test [17] is 1.19%.
`C/C=C(\C)C(=O)OCC/C=C\CC`: the Potency entry in [1], in [8], in [12], in test [19], in [14] and in test [15] was “inactive” throughout. The Potency entry in test [18] was “inactive”. The result in test [2], in test [5], in [6], in [7], in [20] and in test [11] was inactive. In test [16], the compound was classed as inactive. In addition, in test [17], the max response was 2.25%.
With `Cc1cccc(NC(=S)N(C)C)c1`, the Potency result in [1], in [3], in test [12], in [19], in test [14] and in [15] was “inactive” throughout. Further, the outcome in test [2], in test [4], in [5], in test [6], in [7] and in test [20] was inactive. For the same compound, the compound was called inactive in test [10], in test [11], in test [13] and in [16]. Also, the Potency in test [9] is 48.6 µM (active).
